# In PubChem BioAssay (EPA / NIEHS):
# Calls of active or inactive are those of the source. The calls were made as follows: active = hit-call score of the fitted dose curve at least 0.9, where 1 is the maximum; inactive = score below 0.9.
# Assay: IUF_NPC4_neurite_length_120hr: Leibniz Research Institute for Environmental Medicine (IUF) 120-hour Neuronal Morphology Assay for Neurite Length (NPC4) (AID 2284302)
# Method: IUF_NPC2-5 is a cell-based, multiplexed assay that uses hNPC, a human primary neural progenitor cells, with measurements taken at 72 or 120 hours after chemical dosing in a 96-well plate. Human neural progenitor cells (hNPC) are generated from human fetal brain cortex at gestational week (GW) 16-19. In the neural progenitor cell migration and differentiation assay (NPC2-5), hNPCs grown as spheres are plated on an extracellular matrix and migrate and differentiate out of the sphere core. The processes radial glia migration, neuronal and oligodendrocyte migration as well as neuronal differentiation, neuronal morphology and oligodendrocyte differentiation are studied using automated phase contrast imaging and automated fluorescence imaging in combination with high content image analysis. In parallel, the cell viability is assessed using an alamar blue viability assay and the cytotoxicity using a lactate dehydrogenase dependent membrane integrity assay.IUF_NPC4_neurite_length_120hr is one of 12 assay components measured from the IUF_NPC2-5 assay. The neurite length at 120 hr is the mean length in um of all neurons (see IUF_NPC3_neuronal_differentiation_120hr) that are identified by the skeletonization algorithm in Omnisphero.Data from the IUF_NPC4_neurite_length_120hr component was analyzed at the endpoint IUF_NPC4_neurite_length_120hr in the positive analysis fitting direction relative to DMSO as the negative control and baseline of activity. Using a type of differentiation reporter, gain or loss-of-signal activity can be used to understand developmental effects.
# Culture protocol: After the cell expansion period the cells are cultured for up to four weeks in which they are passaged every week as described in 3.6. Between one to three days after passaging spheres at a size of 0.3 mm are picked for the test method. For the assessment of neural progenitor cell migration and differentiation, the spheres are plated on poly-D-lysine/laminin coated 96-well flat bottom plates in differentiation medium (N2) to initiate migration and differentiation. Thereby one 0.3 mm big sphere is plated in the middle of a well. The differentiation medium consists of DMEM and Ham's F12 at a ratio of 3 to 1 supplemented with 1% N2 and 1% penicillin and streptomycin. Within 5 days NPCs radially migrate out of the sphere core and differentiate into radial glia cells (nestin positive), neurons (TUBB3 positive), oligodendrocytes (O4 positive) and astrocytes (GFAP positive). Cultivation during the test method is performed at 37C and 5% CO2 at a ph of 7.2-7.6.Exposure: 0.3 mm big hNPC are plated in the already prepared test conditions. Exposure starts at day 0 of differentiation and is continued over five days of differentiation until the experiment is terminated. Cells are fed with fresh medium at day 3 of differentiation. Therefore, half of the test condition solution (e.g. solvent control or compound dilution) is replaced by freshly prepared test condition solution.Test Method: Migration distance and cytotoxicity is determined after 72 hours based on brightfield images of each well. The assay is terminated by the assessment of cell viability and cytotoxicity as well as cell fixation after 120 h. Immunocytochemistry is performed for Hoechst positive nuclei, TUBB3 positive neurons and O4 positive oligodendrocytes. On the ICC images, migration after 120 hours, neuronal and oligodendrocyte number, neuronal morphology and neuron/oligodendrocyte specific migration is assessed. immunocytochemical staining (ICC) generates an image for each sphere. The plates are scanned using an automated high content imaging device and all nuclei and their positions are determined automatically based on their intensity and size. Images are imported to the Omnisphero software to run the image analysis that measures the following endpoints. The method is set up for 8 test conditions including 7 compound concentrations and one SC. […]
SMILES,AC50,outcome
COC(=O)Nc1nc2ccccc2[nH]1,8.96 µM (active),
CCCCOC(=O)c1ccccc1C(=O)OCc1ccccc1,,inactive
OCCOCCO,,inactive
CC(C)(C)C(O)(CCc1ccc(Cl)cc1)Cn1cncn1 (stereo not given),,inactive
CC(C)COC(=O)c1ccccc1C(=O)OCC(C)C,,inactive
CNC(=O)Oc1cccc2c1OC(C)(C)C2,,inactive
O=P(OCCCl)(OCCCl)OCCCl,,inactive
CCC[CH2][Sn]([Cl])([CH2]CCC)[CH2]CCC,0.303 µM (active),
[O-][Cl+]O,,inactive
COP(=S)(OC)SCN1C(=O)c2ccccc2C1=O,,inactive
